# Results reported in PubChem BioAssay AID1159580 (chemical genetic matrix, 2015).
# Screen size: about 5,500 compounds; about 2,000 (36%) were called active. Inconclusive results (about 18%) are left out. Some of the results follow. Values without a mark were called inactive. Cut-off read from the data, not from the text of the source: active = normalized growth mostly below about 0.91 (no sharp cut-off); inconclusive = no clear call, values can overlap the other calls; inactive = mostly above about 0.92.
# Assay: chemical genetic growth profiling, strain panel (AID 1159580);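 note: tested at 20 µM; growth read once vehicle control cultures reached saturation at 30 °C; 1 = growth at the plate median or of vehicle wells; lower values mean less growth of the strain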
# Conditions: S. cerevisiae deletion strains, growth OD
# [1] = locus YDL101C, strain DUN1, stronger effect = lower value
# [2] = locus YHR030C, strain SLT2, stronger effect = lower value
compound,measurement,setting,value
Cc1onc(-c2ccc(Cl)cc2)c1-c1ccnn1C(=O)NC(C)C,normalized growth,"locus YAL013W, strain DEP1, stronger effect = lower value",0.966
same,normalized growth,"locus YBR229C, strain ROT2, stronger effect = lower value",0.932
same,normalized growth,"locus YCL061C, strain MRC1, stronger effect = lower value",0.963
same,normalized growth,[1],0.974
same,normalized growth,"locus YDR150W, strain NUM1, stronger effect = lower value",0.96
same,normalized growth,"locus YEL061C, strain CIN8, stronger effect = lower value",0.94
same,normalized growth,"locus YGR078C, strain PAC10, stronger effect = lower value",0.92 (active)
same,normalized growth,[2],0.918
same,normalized growth,"locus YHR087W, strain rtc3, stronger effect = lower value",0.906 (active)
same,normalized growth,"locus YJR043C, strain POL32, stronger effect = lower value",0.949
same,normalized growth,"locus YJR075W, strain HOC1, stronger effect = lower value",0.73 (active)
same,normalized growth,"locus YKL190W, strain CNB1, stronger effect = lower value",0.906 (active)
same,normalized growth,"locus YLR039C, strain RIC1, stronger effect = lower value",0.989
same,normalized growth,"locus YLR058C, strain SHM2 (second series), stronger effect = lower value",0.92 (active)
same,normalized growth,"locus YLR085C, strain ARP6, stronger effect = lower value",0.591 (active)
same,normalized growth,"locus YLR262C, strain YPT6, stronger effect = lower value",1.02
same,normalized growth,"locus YML094W, strain GIM5, stronger effect = lower value",0.964
same,normalized growth,"locus YMR219W, strain ESC1, stronger effect = lower value",0.933 (active)
same,normalized growth,"locus YMR263W, strain SAP30, stronger effect = lower value",0.951
same,normalized growth,"locus YNL153C, strain GIM3, stronger effect = lower value",0.964
same,normalized growth,"locus YNL298W, strain CLA4 (second series), stronger effect = lower value",0.836 (active)
same,normalized growth,"locus YNL322C, strain KRE1, stronger effect = lower value",0.921 (active)
same,normalized growth,"locus YNR030W, strain Alg12, stronger effect = lower value",0.804 (active)
same,normalized growth,"locus YPL055C, strain LGE1, stronger effect = lower value",0.835
same,normalized growth,"locus YPL241C, strain CIN2, stronger effect = lower value",0.789 (active)
same,normalized growth,"locus YPR135W, strain CTF4, stronger effect = lower value",0.71
Cc1cc(Cl)ccc1NNC(=O)c1sccc1Cl,normalized growth,"locus YAR019C, strain CDC15, stronger effect = lower value",0.892
same,normalized growth,"locus YBL105C, strain PKC1, stronger effect = lower value",0.912
same,normalized growth,"locus YBR135W, strain CKS1, stronger effect = lower value",0.908
same,normalized growth,"locus YBR136W, strain MEC1, stronger effect = lower value",0.9
same,normalized growth,"locus YBR160W, strain CDC28, stronger effect = lower value",0.913
same,normalized growth,"locus YDL017W, strain CDC7, stronger effect = lower value",0.915
same,normalized growth,"locus YDL028C, strain MPS1, stronger effect = lower value",0.912
same,normalized growth,[1],0.907 (active)
same,normalized growth,"locus YDL108W, strain KIN28, stronger effect = lower value",0.907
same,normalized growth,"locus YDL132W, strain cdc53, stronger effect = lower value",0.928
same,normalized growth,"locus YDL214C, strain PRR2, stronger effect = lower value",0.869
same,normalized growth,"locus YDR052C, strain DBF4, stronger effect = lower value",0.898 (active)
same,normalized growth,"locus YDR054C, strain cdc34, stronger effect = lower value",0.882
same,normalized growth,"locus YDR226W, strain ADK1, stronger effect = lower value",0.894 (active)
same,normalized growth,"locus YDR477W, strain SNF1, stronger effect = lower value",0.861
same,normalized growth,"locus YER123W, strain YCK3, stronger effect = lower value",0.787
same,normalized growth,"locus YER133W, strain GLC7, stronger effect = lower value",0.794
same,normalized growth,"locus YFL009W, strain cdc4, stronger effect = lower value",0.893
same,normalized growth,"locus YFL029C, strain CAK1, stronger effect = lower value",0.883
same,normalized growth,"locus YFR003C, strain YPI1, stronger effect = lower value",0.911
same,normalized growth,"locus YFR019W, strain FAB1, stronger effect = lower value",0.907
same,normalized growth,"locus YFR028C, strain CDC14, stronger effect = lower value",0.894
same,normalized growth,"locus YGR040W, strain KSS1, stronger effect = lower value",0.861
same,normalized growth,"locus YGR052W, strain FMP48, stronger effect = lower value",0.861
same,normalized growth,"locus YGR092W, strain DBF2, stronger effect = lower value",0.7
same,normalized growth,[2],0.152 (active)
same,normalized growth,"locus YHR079C, strain IRE1, stronger effect = lower value",0.859
same,normalized growth,"locus YHR082C, strain KSP1, stronger effect = lower value",0.884
same,normalized growth,"locus YHR205W, strain SCH9, stronger effect = lower value",0.878
same,normalized growth,"locus YIL147C, strain SLN1, stronger effect = lower value",0.913
same,normalized growth,"locus YJL095W, strain BCK1, stronger effect = lower value",0.194 (active)
same,normalized growth,"locus YJL128C, strain PBS2, stronger effect = lower value",0.89
same,normalized growth,"locus YJL157C, strain FAR1, stronger effect = lower value",0.864
same,normalized growth,"locus YJR016C, strain ILV3, stronger effect = lower value",0.898 (active)
same,normalized growth,"locus YJR066W, strain TOR1 (second series), stronger effect = lower value",0.874
same,normalized growth,"locus YJR066W, strain TOR1, stronger effect = lower value",0.835
same,normalized growth,"locus YKL048C, strain ELM1, stronger effect = lower value",0.872
same,normalized growth,"locus YKL067W, strain YNK1, stronger effect = lower value",0.861
same,normalized growth,"locus YKL101W, strain HSL1, stronger effect = lower value",0.917
same,normalized growth,"locus YKL193C, strain SDS22, stronger effect = lower value",0.893
same,normalized growth,"locus YKL203C, strain TOR2, stronger effect = lower value",0.912
same,normalized growth,"locus YLR113W, strain HOG1, stronger effect = lower value",0.779 (active)
same,normalized growth,"locus YLR133W, strain CKI1, stronger effect = lower value",0.878
same,normalized growth,"locus YLR403W, strain SFP1, stronger effect = lower value",0.831
same,normalized growth,"locus YML070W, strain DAK1, stronger effect = lower value",0.836
same,normalized growth,"locus YMR001C, strain CDC5, stronger effect = lower value",0.894
same,normalized growth,"locus YMR205C, strain PFK2 (second series), stronger effect = lower value",0.844
same,normalized growth,"locus YMR277W, strain FCP1, stronger effect = lower value",0.905
same,normalized growth,"locus YNL006W, strain LST8, stronger effect = lower value",0.898 (active)
same,normalized growth,"locus YNL020C, strain ARK1, stronger effect = lower value",0.885
same,normalized growth,"locus YNL161W, strain CBK1, stronger effect = lower value",0.89 (active)
same,normalized growth,"locus YNL183C, strain NPR1, stronger effect = lower value",0.858
same,normalized growth,"locus YNL207W, strain RIO2, stronger effect = lower value",0.9
same,normalized growth,"locus YNL222W, strain SSU72, stronger effect = lower value",0.896
same,normalized growth,"locus YNL307C, strain MCK1 (second series), stronger effect = lower value",0.811
same,normalized growth,"locus YOL078W, strain AVO1, stronger effect = lower value",0.888
same,normalized growth,"locus YOL136C, strain PFK27, stronger effect = lower value",0.84
same,normalized growth,"locus YOR061W, strain CKA2, stronger effect = lower value",0.876
same,normalized growth,"locus YOR119C, strain RIO1, stronger effect = lower value",0.91
same,normalized growth,"locus YOR231W, strain MKK1, stronger effect = lower value",0.823
same,normalized growth,"locus YOR329C, strain SCD5, stronger effect = lower value",0.909
same,normalized growth,"locus YPL031C, strain PHO85, stronger effect = lower value",0.861
same,normalized growth,"locus YPL153C, strain RAD53, stronger effect = lower value",0.803
same,normalized growth,"locus YPL204W, strain HRR25, stronger effect = lower value",0.822
same,normalized growth,"locus YPL209C, strain IPL1, stronger effect = lower value",0.899 (active)
same,normalized growth,"locus YPL256C, strain CLN2, stronger effect = lower value",0.803 (active)
same,normalized growth,"locus YPR025C, strain CCL1, stronger effect = lower value",0.902
same,normalized growth,"locus YPR106W, strain ISR1, stronger effect = lower value",0.903
same,normalized growth,"locus YPR111W, strain DBF20, stronger effect = lower value",0.882
same,normalized growth,"strain NNK1, stronger effect = lower value",0.897
same,normalized growth,"strain TSCII, stronger effect = lower value",0.878 (active)
